Measured values reported in the OligoGym collection.

biological target: NUP54; test: pooled miR-30 sensor sort-seq; sequence = guide strand; conditions: shRNA
Note: reference of the scale not given here.

Row | Sequence | sensor-assay potency score (higher = more potent)
1 | TAATGTAGTTTGCTGCTGCTGC | 0.262
2 | TTCCTGTTTGATTAGGACCTGT | 0.0888
3 | TTCTAGATCGTCTTTAATGATG | -1.29
4 | TACATTTACAGTAAGGGTCTGG | 0.14
5 | TACAGATGTAGTTTGATTCTTT | 0.197
6 | TAAATAACAACTTCTGTCTGAT | 0.552
7 | ATAAATAACAACTTCTGTCTGA | 1.09
8 | TAAACCAGTACTAGTTCCCGTT | -0.284
9 | TATATCTTCTAGATCGTCTTTA | 0.519
10 | TTATATCTTCTAGATCGTCTTT | -0.236
11 | TTGTTGTTTCAAATGCTGCTTG | 0.0156

biological target: NUTF2; test: as above; conditions: shRNA

Row | Sequence | sensor-assay potency score (higher = more potent)
12 | TTCTTTAATAGGAACATCTGGT | -0.647
13 | TACAACACAAACTTCTCCCGTC | 0.549
14 | TATCATTATCAAATAACTGGTA | 0.126
15 | TAATAGGAACATCTGGTGGAAC | -1.27
16 | TAGTAATGTTGAATGAAGCTGG | 0.656
17 | TTCTCCTTCACTTCTTTGGGTT | -0.477
18 | TACTAGAGCAACTTGTCAGTAG | 0.355
19 | TGCAACTAGTCTAGCATCCAAA | -1.42
20 | TTTTGCATTACTTAAGTCTTTC | -0.669
21 | TTTAATAGGAACATCTGGTGGA | 0.705
22 | TTAATAGGAACATCTGGTGGAA | -0.0861

biological target: NXF3; test: as above; conditions: shRNA

Row | Sequence | sensor-assay potency score (higher = more potent)
23 | TTGCTCTTCTTTGAACAACTTG | -0.818
24 | TTCATAGTGAAACTCAACTGGG | -0.55
25 | TGCTCTTCTTTGAACAACTTGA | -0.684
26 | TTACAGGTTGGTAACCTCTTGT | 0.125
27 | TAATTTGGGGAACAATTCCAGG | -1.33
28 | TTTTCTGACTTCAGCTCCCTGT | -0.506
29 | TTGACAAAGATTGATATCTTTT | -1.25
30 | TTGAACAACTTGATCAGTGTGA | 0.976
31 | TTCTTCAACATCTCAGATCCAA | 0.0512
32 | TGCATCTCCATCTTGCTGCTGA | -0.136
33 | TTATCTGCTCCACCTTTTCTGA | -1.35
34 | AATCTTGCCACTGACATTCTTC | -0.451

biological target: NXF5; test: as above; conditions: shRNA

Row | Sequence | sensor-assay potency score (higher = more potent)
35 | ATTTCTTTCAGTGATCTTCAGG | -1.08
36 | TTGAAGTACTTGCACAAGTTGC | -0.882
37 | TTTTGTGTGCTTTAGCAGCTTC | 0.239
38 | TTCGTGGACATTTTGTGTGCTT | -0.318
39 | TTTCTTTCAGTGATCTTCAGGG | 0.16
40 | TTACATAGGCAGACTGGTCCGA | 0.61
